Assay results: PubChem BioAssay
Activity calls are given as the source filed them. Unless noted, the rule behind the calls is not given here.

What was measured:
[1] = system: Wnt5a (protein binding on small-molecule microarray); experiment: Wnt5a binders on small-molecule microarray, primary screen, biophysical, 635/667 nm fluorescence (AID 1142); details: 635 nm fluorescence, higher = more signal;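 note: fluorescence read at 667 nm with signal to noise per printed feature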
[2] = cell viability in Huh7 cells, primary screen, cytotoxicity control for HCV replication inhibitor project, CellTiter-Glo luminescence, basal, 48 h (AID 1143); details: Huh7 HCV replicon, higher = more signal, called active from +8 up or from −8 down;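 note: Huh7 hepatoma cells carrying a hepatitis C replication reporter with no stimulus; test concentration not given here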
[3] = P. aeruginosa biofilm formation inhibitors, primary screen, PAO1 strain, BacTiter-Glo luminescence, LB-PBS (AID 1144); details: 12 h, higher = more signal
[4] = CREB reporter modulators without forskolin, primary screen, cell-based, PC12, CRE-LacZ reporter, unstimulated (AID 1145); details: no forskolin, luminescence, 4.5 h, higher = more signal, called active from +8 up or from −8 down
[5] = CREB reporter modulators under forskolin, primary screen, cell-based, PC12, CRE-LacZ reporter, forskolin-stimulated (AID 1146); details: luminescence, 4.5 h, higher = more signal, called active from +8 up or from −8 down;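 note: PC12 cells with 6xCRE LacZ reporter stimulated by forskolin 10 µM; beta-galactosidase reporter signal reflecting CREB driven transcription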
[6] = target: Streptavidin (Streptomyces avidinii) (UniProt P22629); experiment: streptavidin binders on small-molecule microarray, primary screen, artefact control for SMM compound annotation, biophysical, 635/667 nm fluorescence (AID 1147); details: streptavidin binding, higher = more signal;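 note: signal reflects streptavidin binding to arrayed compounds as a control protein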
Sequence of Streptavidin (Streptomyces avidinii) (P22629 whole entry, looked up): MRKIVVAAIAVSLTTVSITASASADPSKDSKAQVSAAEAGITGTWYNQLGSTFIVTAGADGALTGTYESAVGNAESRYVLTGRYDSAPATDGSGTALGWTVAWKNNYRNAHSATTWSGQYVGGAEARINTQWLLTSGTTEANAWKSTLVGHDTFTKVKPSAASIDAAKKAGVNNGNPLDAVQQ

[7] = small-molecule binders of probe aInhba, primary screen, biochemical, small-molecule microarray, 635/667 nm fluorescence (AID 1148); details: higher = more signal;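 note: score merges 667nm spot fluorescence with signal-to-noise for antibody binding to printed compounds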
Torsin-1A (Homo sapiens) [8] = target: Torsin-1A (Homo sapiens) (UniProt O14656); experiment: torsin A binders from cell lysate, primary screen, small-molecule microarray, wild-type, 635/667 nm (AID 1149); details: COS7 hTOR1A-WT lysate, 635 nm fluorescence, higher = more signal
Sequence of Torsin-1A (Homo sapiens) (O14656 whole entry, looked up): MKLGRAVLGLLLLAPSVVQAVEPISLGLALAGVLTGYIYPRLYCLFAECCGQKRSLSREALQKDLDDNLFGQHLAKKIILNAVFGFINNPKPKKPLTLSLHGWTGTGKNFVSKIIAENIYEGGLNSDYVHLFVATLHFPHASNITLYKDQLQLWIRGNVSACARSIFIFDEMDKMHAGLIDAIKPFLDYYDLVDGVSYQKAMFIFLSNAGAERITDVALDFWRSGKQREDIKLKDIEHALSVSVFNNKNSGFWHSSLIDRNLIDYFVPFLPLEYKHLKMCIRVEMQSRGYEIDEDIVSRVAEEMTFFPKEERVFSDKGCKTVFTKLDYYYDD

Torsin-1A (Homo sapiens) [9] = target: Torsin-1A (Homo sapiens) (UniProt O14656); experiment: small-molecule binders of mutant TOR1A in lysate, primary screen, cell lysate, small-molecule microarray, COS7 lysate, 635/667 nm fluorescence (AID 1150); details: COS7 hTOR1A mutant lysate, 635 nm fluorescence, higher = more signal;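 note: score pools 667 nm emission and signal to noise measuring lysate protein binding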
[10] = system: Sonic hedgehog protein (Shh); experiment: small-molecule binders of Shh protein, primary screen, biochemical, small-molecule microarray, 635/667 nm fluorescence (AID 1151); details: small-molecule microarray binding, 635 nm fluorescence; higher = more signal;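 note: Shh protein binding to compounds spotted on small-molecule microarray slides; score combines spot fluorescence intensity with signal-to-noise across triplicate slides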
[11] = E. coli DRC41 culture turbidity changes, primary screen, E. coli filamentation inducer project, strain DRC41, OD650, 48 h (AID 1152);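 note: E. coli MC1000 strain DRC41 lacking acrAB efflux pump and sulA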; details: E. coli DRC41 (acrAB sulA), higher = more signal, called active from +8 up or from −8 down
[12] = small-molecule binders of probe aLefty1, primary screen, biochemical, small-molecule microarray, 635/667 nm fluorescence (AID 1153); details: higher = more signal;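 note: score merges spot fluorescence with signal-to-noise ratio from the scanned slide images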
[13] = PSAC antagonists in infected red cells, primary screen, cell-based, P. falciparum Indochina, OD700, 1 h (AID 1154); details: P. falciparum Indochina infected RBC osmotic lysis, higher = more signal, called active from +8 up or from −8 down
[14] = PSAC antagonists in infected red cells, primary screen, cell-based, P. falciparum Indochina, OD700, 2 h (AID 1155);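 note: lysis reports solute entry through the parasite surface anion channel PSAC; channel blockers reduce lysis of infected cells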; details: P. falciparum Indochina infected erythrocytes, osmotic lysis OD700; higher = more signal, called active from +8 up or from −8 down
[15] = osmotic lysis modulators in infected erythrocytes, primary screen, PSAC antagonist project, cell-based, P. falciparum Indochina, OD700, 3 h (AID 1156); details: higher = more signal, called active from +8 up or from −8 down
[16] = PSAC antagonists in infected red cells, primary screen, cell-based, P. falciparum Indochina, OD700, 18 h (AID 1157); details: P. falciparum Indochina infected erythrocytes, osmotic lysis OD700, 18 h; higher = more signal, called active from +8 up or from −8 down
[17] = modulators of S6 phosphorylation in cells, primary screen, cell-based, A549, cytoblot, luminescence, serum-stimulated (AID 1158); details: A549 phospho-S6 cytoblot, 5 h, higher = more signal;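 note: serum-stimulated A549 lung adenocarcinoma cells; signal is phosphorylated S6 detected by cytoblot immunostaining with HRP secondary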
[18] = target: NADPH oxidase 2 (Homo sapiens) (UniProt P04839); experiment: NOX2-dependent H2O2 signal modulators, primary screen, NOX inhibitor project, cell-based, HEK293-NOX2, PMA-stimulated, Amplex Red fluorescence (AID 1159); details: 45 min, higher = more signal, called active from +8 up or from −8 down; note: test concentration not given here
Sequence of NADPH oxidase 2 (Homo sapiens) (P04839 whole entry, looked up): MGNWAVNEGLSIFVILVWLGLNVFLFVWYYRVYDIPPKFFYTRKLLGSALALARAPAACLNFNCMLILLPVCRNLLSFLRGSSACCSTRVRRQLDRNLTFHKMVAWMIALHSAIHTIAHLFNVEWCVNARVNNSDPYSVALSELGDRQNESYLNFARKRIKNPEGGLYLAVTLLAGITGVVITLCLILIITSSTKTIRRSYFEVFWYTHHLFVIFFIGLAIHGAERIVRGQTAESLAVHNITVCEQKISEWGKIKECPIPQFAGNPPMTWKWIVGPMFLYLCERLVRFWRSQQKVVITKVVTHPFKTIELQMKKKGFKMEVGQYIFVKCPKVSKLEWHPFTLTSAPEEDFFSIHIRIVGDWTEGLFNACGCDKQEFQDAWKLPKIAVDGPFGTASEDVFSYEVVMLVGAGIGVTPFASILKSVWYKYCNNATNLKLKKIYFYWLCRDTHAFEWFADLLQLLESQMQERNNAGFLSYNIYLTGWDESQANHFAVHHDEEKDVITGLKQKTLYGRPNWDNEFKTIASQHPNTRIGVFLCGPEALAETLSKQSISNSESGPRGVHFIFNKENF

[19] = target: NADPH oxidase 4 (Homo sapiens) (UniProt Q9NPH5); experiment: NOX4-dependent H2O2 signal modulators, primary screen, NOX inhibitor project, cell-based, HEK293-NOX4, tetracycline-induced, Amplex Red fluorescence (AID 1160); details: 45 min, higher = more signal, called active from +8 up or from −8 down
Sequence of NADPH oxidase 4 (Homo sapiens) (Q9NPH5 whole entry, looked up): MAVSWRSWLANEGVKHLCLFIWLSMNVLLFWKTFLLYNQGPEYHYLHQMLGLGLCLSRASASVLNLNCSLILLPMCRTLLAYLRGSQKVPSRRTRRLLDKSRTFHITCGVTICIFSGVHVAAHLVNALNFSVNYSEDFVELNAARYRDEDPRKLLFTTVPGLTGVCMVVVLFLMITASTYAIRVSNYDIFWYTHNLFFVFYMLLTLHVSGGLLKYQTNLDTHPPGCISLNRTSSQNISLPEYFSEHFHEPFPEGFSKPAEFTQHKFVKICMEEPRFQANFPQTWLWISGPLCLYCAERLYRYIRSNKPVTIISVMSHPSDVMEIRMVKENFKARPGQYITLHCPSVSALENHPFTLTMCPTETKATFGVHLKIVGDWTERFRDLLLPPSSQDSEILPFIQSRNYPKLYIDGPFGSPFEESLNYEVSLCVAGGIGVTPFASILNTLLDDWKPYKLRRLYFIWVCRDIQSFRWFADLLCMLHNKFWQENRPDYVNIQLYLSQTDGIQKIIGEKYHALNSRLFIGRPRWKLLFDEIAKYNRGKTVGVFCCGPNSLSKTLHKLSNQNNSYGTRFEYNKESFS

[20] = target: NADPH oxidase 5 (Homo sapiens) (UniProt Q96PH1); experiment: NOX5-dependent H2O2 signal modulators, primary screen, NOX inhibitor project, cell-based, HEK293-NOX5, Amplex Red fluorescence (AID 1161); details: HEK293-NOX5, ionomycin, 45 min, higher = more signal
Sequence of NADPH oxidase 5 (Homo sapiens) (Q96PH1 whole entry, looked up): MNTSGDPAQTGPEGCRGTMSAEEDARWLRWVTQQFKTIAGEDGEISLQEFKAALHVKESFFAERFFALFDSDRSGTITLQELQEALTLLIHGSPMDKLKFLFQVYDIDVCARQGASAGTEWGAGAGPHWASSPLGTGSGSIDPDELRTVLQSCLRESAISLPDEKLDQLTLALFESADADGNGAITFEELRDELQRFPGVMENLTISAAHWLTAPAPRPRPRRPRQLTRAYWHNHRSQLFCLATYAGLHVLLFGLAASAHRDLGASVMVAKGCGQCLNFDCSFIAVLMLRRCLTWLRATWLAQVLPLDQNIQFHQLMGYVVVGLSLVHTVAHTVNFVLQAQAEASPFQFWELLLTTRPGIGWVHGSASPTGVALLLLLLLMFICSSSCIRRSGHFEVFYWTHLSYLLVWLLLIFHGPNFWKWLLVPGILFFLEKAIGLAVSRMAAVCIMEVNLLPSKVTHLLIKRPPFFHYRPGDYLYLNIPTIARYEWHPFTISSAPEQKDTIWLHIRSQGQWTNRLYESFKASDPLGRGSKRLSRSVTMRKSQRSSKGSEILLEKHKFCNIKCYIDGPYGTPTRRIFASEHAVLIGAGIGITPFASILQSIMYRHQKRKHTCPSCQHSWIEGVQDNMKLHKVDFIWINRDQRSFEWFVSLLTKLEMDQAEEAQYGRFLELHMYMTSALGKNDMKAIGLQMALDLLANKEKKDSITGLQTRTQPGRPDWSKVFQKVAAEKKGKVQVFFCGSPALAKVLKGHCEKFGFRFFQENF

Row | SMILES | composite z-score [1] | z-score [2] | z-score [3] | z-score [4] | z-score [5] | composite z-score [6] | composite z-score [7] | composite z-score (Torsin-1A (Homo sapiens) [8]) | composite z-score (Torsin-1A (Homo sapiens) [9]) | composite z-score [10] | z-score [11] | composite z-score [12] | z-score [13] | z-score [14] | z-score [15] | z-score [16] | z-score [17] | z-score [18] | z-score [19] | z-score [20]
1 | CCOC(=O)[C@H](CC(C)C)NC(=O)CCC1CC(OC(=O)NCc2ccc3c(c2)OCO3)CC2(CCCC(COC(=O)NCCOc3ccccc3)O2)O1 (stereo not given in full) | 0.278 | -0.705 (inactive) | -0.393 (inactive) | 0.293 (inactive) | 0.179 (inactive) | 0.282 | -0.0719 | 0.314 | 0.387 | 1.87 | -0.832 (inactive) | 0.0882 | 0.339 (inactive) | -0.35 (inactive) | -0.118 (inactive) | -0.193 (inactive) | 0.128 | 1.02 (inactive) | -1.63 (inactive) | -0.0957
2 | COC(=O)CC=C[C@@H](C)[C@@H](C=NOC[C@@H](O)[C@H]1O[C@@H]2OC(C)(C)O[C@@H]2[C@H]1O)OC | 0.183 | 0.559 (inactive) | 0.601 (inactive) | -0.0545 (inactive) | 0.0127 (inactive) | 0.271 | -0.149 | -0.104 | 0.162 | 0.867 | 0.29 (inactive) | -0.0603 | 0.332 (inactive) | 0.453 (inactive) | 0.141 (inactive) | 0.443 (inactive) | -0.332 | 0.144 (inactive) | -0.51 (inactive) | 0.15
3 | CC(=O)OC[C@H]1O[C@H](CCON=C(C)C)C=C[C@@H]1OC(C)=O | 0.0141 | 0.702 (inactive) | 0.249 (inactive) | -0.715 (inactive) | 0.383 (inactive) | 0.17 | -0.038 | -0.0297 | -0.115 | 0.427 | -1.66 (inactive) | -0.0412 | 0.158 (inactive) | 0.328 (inactive) | -0.599 (inactive) | 0.196 (inactive) | -0.71 | 0.0813 (inactive) | 0.151 (inactive) | -0.227
4 | CCOC(=O)[C@H](Cc1ccccc1)NC(=O)CCC1CC(OC(=O)NCc2ccc3c(c2)OCO3)CC2(CCCC(COC(=O)NCCCN3CCCC3=O)O2)O1 (stereo not given in full) | 0.0512 | -1.98 (inactive) | 0.14 (inactive) | 1.01 (inactive) | -0.257 (inactive) | 0.669 | -0.0736 | 0.408 | 0.078 | 1.53 | 0.169 (inactive) | -0.572 | -0.709 (inactive) | 0.274 (inactive) | 0.218 (inactive) | 0.151 (inactive) | 0.125 | 0.996 (inactive) | 0.689 (inactive) | -0.044
5 | CC(=O)OC[C@H]1O[C@H](CCON=C(C)CCN2CCCc3nc(C)c(C)cc32)C=C[C@@H]1OC(C)=O | 0.166 | 0.271 (inactive) | -0.181 (inactive) | 0.322 (inactive) | 0.469 (inactive) | 0.426 | 0.0973 | 0.946 | 1.17 | 1 | 0.198 (inactive) | 0.0861 | 2.13 (inactive) | 1.25 (inactive) | 0.872 (inactive) | 0.489 (inactive) | -1.17 | 0.152 (inactive) | 0.11 (inactive) | 0.207
6 | COc1ccc(OC[C@H]2CN3[C@@H](CC[C@@H](C)[C@@H]3c3ccc(Br)cc3)C(=O)O2)cc1 | -0.144 | -0.202 (inactive) | -0.225 (inactive) | 2.62 (inactive) | -0.165 (inactive) | 0.169 | -0.2 | 0.357 | 0.28 | 0.583 | -0.228 (inactive) | 0.0861 | 2.04 (inactive) | 1.25 (inactive) | 0.345 (inactive) | 0.343 (inactive) | 0.936 | -0.783 (inactive) | -1.61 (inactive) | -0.392
7 | C[C@H]1C=CCC(=O)OC[C@H](C)C(=O)N2CCC[C@H]2C(=O)OC1 | 0.193 | -0.401 (inactive) | -0.324 (inactive) | -0.324 (inactive) | 0.0267 (inactive) | -0.176 | -0.182 | 3.32 | 3.03 | 2.35 | 0.392 (inactive) | -0.199 | 0.158 (inactive) | -0.157 (inactive) | 0.484 (inactive) | 0.0217 (inactive) | -0.732 | 0.166 (inactive) | 0.515 (inactive) | -0.957
8 | COC(=O)[C@H](C)NC(=O)CCC1CC(OC(=O)NCc2cccc3ccccc23)CC2(CCCC(COC(=O)NCCOc3ccccc3)O2)O1 (stereo not given in full) | 0.029 | -2.56 (inactive) | 0.0153 (inactive) | -0.709 (inactive) | 0.222 (inactive) | 0.688 | -0.025 | 0.182 | -0.13 | 0.334 | -0.677 (inactive) | -0.186 | 7.46 (inactive) | 0.622 (inactive) | -0.363 (inactive) | 0.346 (inactive) | 0.152 | 0.00289 (inactive) | -0.292 (inactive) | -0.19
9 | COC(=O)[C@@H]1CC[C@H](C)[C@@H](c2ccc(Br)cc2)N1C[C@@H](O)CN=[N+]=[N-] | 0.538 | -3.06 (inactive) | -1.91 (inactive) | 0.105 (inactive) | -0.571 (inactive) | 0.398 | -0.224 | 0.54 | -0.117 | 0.581 | -1.67 (inactive) | -0.147 | 1.87 (inactive) | -0.514 (inactive) | 0.27 (inactive) | -0.956 (inactive) | 1.84 | 0.0777 (inactive) | -1.37 (inactive) | 0.126
